# Measured values taken from PubChem BioAssay (EPA / NIEHS).
# Results filed as inconclusive are left out. Calls of active or inactive are those of the source. The calls were made as follows, unless noted: active = hit-call score of the fitted dose curve at least 0.9, where 1 is the maximum; inconclusive = response in the unintended direction; inactive = score below 0.9.
# How the values were obtained:
# [1] = target: Glutamate receptor ionotropic, kainate 1 (Rattus norvegicus) (UniProt P22756); assay: NVS_IC_rKAR: NovaScreen (NVS) Ion Channel Assay for rat Kainic Acid Receptors (KAR) (AID 2283334; active = hit-call score of the fitted dose curve at least 0.9, where 1 is the maximum; inactive = score below 0.9)
# Sequence of Glutamate receptor ionotropic, kainate 1 (Rattus norvegicus) (P22756 whole entry, looked up): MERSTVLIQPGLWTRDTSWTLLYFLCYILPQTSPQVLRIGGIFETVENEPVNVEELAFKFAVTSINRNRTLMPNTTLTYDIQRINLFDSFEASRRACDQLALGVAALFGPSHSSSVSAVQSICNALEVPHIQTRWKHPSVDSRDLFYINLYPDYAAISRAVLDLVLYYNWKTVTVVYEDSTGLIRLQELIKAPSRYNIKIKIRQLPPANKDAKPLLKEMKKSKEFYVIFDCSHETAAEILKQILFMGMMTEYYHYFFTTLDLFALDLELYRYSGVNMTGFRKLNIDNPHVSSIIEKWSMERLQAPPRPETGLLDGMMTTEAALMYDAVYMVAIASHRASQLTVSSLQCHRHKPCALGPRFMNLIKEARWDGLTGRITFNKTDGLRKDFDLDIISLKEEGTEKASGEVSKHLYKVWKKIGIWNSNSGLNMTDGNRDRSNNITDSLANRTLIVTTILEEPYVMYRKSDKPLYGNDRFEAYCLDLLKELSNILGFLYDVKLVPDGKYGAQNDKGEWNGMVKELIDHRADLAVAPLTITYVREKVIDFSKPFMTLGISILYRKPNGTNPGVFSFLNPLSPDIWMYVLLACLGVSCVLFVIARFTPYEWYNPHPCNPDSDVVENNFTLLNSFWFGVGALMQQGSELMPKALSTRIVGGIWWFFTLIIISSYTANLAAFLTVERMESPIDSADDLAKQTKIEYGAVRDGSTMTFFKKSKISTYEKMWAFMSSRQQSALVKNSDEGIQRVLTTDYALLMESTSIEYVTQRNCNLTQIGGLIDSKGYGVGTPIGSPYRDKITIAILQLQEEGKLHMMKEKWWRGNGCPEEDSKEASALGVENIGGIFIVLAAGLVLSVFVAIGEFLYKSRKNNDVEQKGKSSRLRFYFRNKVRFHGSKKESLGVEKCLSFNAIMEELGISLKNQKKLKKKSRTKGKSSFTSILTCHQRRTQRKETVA
# Outline: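 Rat forebrain membrane preparation incubated 1 h with radioligand and test chemical; bound signal read by filtration and scintillation. Single-concentration screen at 25 uM, then concentration series to 50 uM maximum.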
# [2] = target: bovine Gamma-Aminobutyric Acid Type A Receptor Agonist (GABAR Agonist), GABRA1 (gene 780973) (UniProt P08219); assay: NVS_LGIC_bGABAR_Agonist: NovaScreen (NVS) Ligand-Gated Ion Channel Assay for bovine Gamma-Aminobutyric Acid Type A Receptor Agonist (GABAR Agonist) (AID 2283338)
# Sequence of bovine Gamma-Aminobutyric Acid Type A Receptor Agonist (GABAR Agonist), GABRA1 (gene 780973) (P08219 whole entry, looked up): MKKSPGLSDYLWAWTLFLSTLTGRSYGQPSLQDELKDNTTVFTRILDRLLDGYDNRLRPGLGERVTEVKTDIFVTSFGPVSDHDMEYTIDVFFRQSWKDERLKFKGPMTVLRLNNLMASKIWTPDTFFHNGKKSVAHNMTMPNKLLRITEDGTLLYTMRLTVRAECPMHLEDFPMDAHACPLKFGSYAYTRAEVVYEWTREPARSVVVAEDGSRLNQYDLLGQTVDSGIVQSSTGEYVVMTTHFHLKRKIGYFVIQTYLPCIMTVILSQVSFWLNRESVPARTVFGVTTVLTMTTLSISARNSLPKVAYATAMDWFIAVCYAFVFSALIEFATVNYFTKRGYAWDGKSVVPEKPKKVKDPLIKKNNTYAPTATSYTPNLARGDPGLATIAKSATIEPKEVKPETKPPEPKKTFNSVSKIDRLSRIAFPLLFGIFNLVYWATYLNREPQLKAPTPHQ
# Procedure: (§1) NVS_LGIC_bGABAR_Agonist is a biochemical, single-readout assay that uses extracted gene-proteins from Bovine cerebellar membranes in a tissue-based cell-free assay. Measurements were taken 1 hour after chemical dosing in a 48-well plate.NVS_LGIC_bGABAR_Agonist is one of one assay component(s) measured or calculated from the NVS_LGIC_bGABAR_Agonist assay. It is designed to make measurements of radioligand binding, a form of binding reporter, as detected with scintillation counting signals by Filter-based radiodetection technology.Data from the assay component NVS_LGIC_bGABAR_Agonist was analyzed into 1 assay endpoint. This assay endpoint, NVS_LGIC_bGABAR_Agonist, was analyzed in the positive analysis fitting direction relative to DMSO as the negative control and baseline of activity. Using a type of binding reporter, gain-of-signal activity can be used to understand changes in the binding as they relate to the gene GABRA1. Furthermore, this assay endpoint can be referred to as a primary readout, because the performed assay has only produced 1 assay endpoint. To generalize the intended target to other relatable targets, this assay endpoint is annotated to the ion channel intended target family, where the subfamily is ligand-gated ion channel. […]
# [3] = target: rat Gamma-Aminobutyric Acid Type A Receptor BDZ, alpha 6 site (GABARa6), Gabra6 (gene 29708) (UniProt P30191); assay: NVS_LGIC_rGABARa6: NovaScreen (NVS) Ligand-Gated Ion Channel Assay for rat Gamma-Aminobutyric Acid Type A Receptor BDZ, alpha 6 site (GABARa6) (AID 2283339)
# Sequence of rat Gamma-Aminobutyric Acid Type A Receptor BDZ, alpha 6 site (GABARa6), Gabra6 (gene 29708) (P30191 whole entry, looked up): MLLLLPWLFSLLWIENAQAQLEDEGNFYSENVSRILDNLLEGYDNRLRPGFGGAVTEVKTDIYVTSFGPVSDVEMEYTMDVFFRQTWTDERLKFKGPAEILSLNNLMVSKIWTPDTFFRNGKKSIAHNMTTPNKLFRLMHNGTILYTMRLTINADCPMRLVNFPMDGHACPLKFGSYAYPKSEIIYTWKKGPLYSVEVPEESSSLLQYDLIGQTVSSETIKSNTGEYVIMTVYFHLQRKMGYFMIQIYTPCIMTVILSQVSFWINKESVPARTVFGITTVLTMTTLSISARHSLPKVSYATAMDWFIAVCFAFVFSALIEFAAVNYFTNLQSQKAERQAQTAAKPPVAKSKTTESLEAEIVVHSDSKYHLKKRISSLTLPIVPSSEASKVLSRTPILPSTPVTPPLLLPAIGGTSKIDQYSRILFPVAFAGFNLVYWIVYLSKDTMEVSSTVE
# Outline: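 Actives from a 25 uM duplicate screen were retested in concentration series (max 50 uM). Specific radioligand displacement from rat cerebellar membranes was counted by filter-based scintillation at 1 h; DMSO served as baseline.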
# [4] = target: rat Glutamate, MK-801 Agonist Site (GluNMDA_MK801), Grin1 (gene 24408) (UniProt P35439); assay: NVS_LGIC_rGluNMDA_MK801_Agonist: NovaScreen (NVS) Ligand-Gated Ion Channel Assay for rat Glutamate, MK-801 Agonist Site (GluNMDA_MK801) (AID 2283340)
# Procedure: as §1, with “NVS_LGIC_rGluNMDA_MK801_Agonist” for “NVS_LGIC_bGABAR_Agonist”, “Rat forebrain” for “Bovine cerebellar”, “1.5 hours” for “1 hour”, “plate.NVS_LGIC_rGluNMDA_MK801_Agonist” for “plate.NVS_LGIC_bGABAR_Agonist”, “NVS_LGIC_rGluNMDA_MK801_Agonist,” for “NVS_LGIC_bGABAR_Agonist,”, “Grin1.” for “GABRA1.”
# [5] = target: Bile acid receptor (Homo sapiens) (UniProt Q96RI1); assay: NVS_NR_hFXR_Agonist: NovaScreen (NVS) Nuclear Receptor Binding Assay for human Farnesoid X Receptor Agonism (FXR) (AID 2283347)
# Sequence of Bile acid receptor (Homo sapiens) (Q96RI1 whole entry, looked up): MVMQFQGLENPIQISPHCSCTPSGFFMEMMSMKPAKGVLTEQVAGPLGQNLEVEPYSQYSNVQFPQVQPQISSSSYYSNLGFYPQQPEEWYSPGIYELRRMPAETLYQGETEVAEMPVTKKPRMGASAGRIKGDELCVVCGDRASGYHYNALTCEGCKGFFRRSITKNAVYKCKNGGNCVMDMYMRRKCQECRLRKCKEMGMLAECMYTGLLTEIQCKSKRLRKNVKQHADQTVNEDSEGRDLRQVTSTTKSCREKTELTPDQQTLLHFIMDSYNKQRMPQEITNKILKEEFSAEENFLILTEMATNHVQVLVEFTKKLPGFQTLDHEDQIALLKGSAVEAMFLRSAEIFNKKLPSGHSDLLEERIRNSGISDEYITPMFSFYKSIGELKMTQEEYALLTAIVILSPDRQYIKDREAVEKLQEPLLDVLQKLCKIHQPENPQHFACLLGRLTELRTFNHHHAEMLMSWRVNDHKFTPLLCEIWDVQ
# Outline: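 Agonist-mode FXR assay read by time-resolved FRET 1 h after compound addition, using isolated human receptor protein without cells. Duplicate 25 uM single-point primary screen, concentration series for confirmed actives; DMSO as baseline.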
smiles,measurement,setting,value
CO/N=C(/C1=NOCCO1)c1ccccc1Oc1ncnc(Oc2ccccc2Cl)c1F,outcome,[1],inactive
Nc1cnn(-c2ccccc2)c(=O)c1Cl,outcome,[2],inactive
CCCCC(O)(Cn1cncn1)c1ccc(Cl)cc1Cl (stereo not given),AC50,[3],1890 nM (active)
same,outcome,[4],inactive
CCOc1nc(F)cc2nc(S(=O)(=O)Nc3c(Cl)cccc3Cl)nn12,outcome,[5],inactive
